# Biological target: RIT1
# Assay: pooled miR-30 sensor sort-seq; sequence = guide strand
# Conditions: shRNA
# Further: reference of the scale not given here.
row,Sequence,sensor-assay potency score (higher = more potent)
1,TCGGACTCGATAAATAAGCTGT,-0.314
2,TAAGCTGTTTAAACTCACGAAC,-0.618
3,TTCTTTCCTACGTATCTCCCGT,-0.212
4,TACACCACCAGCACCCAGCATC,-0.912
5,TAGCTGTTTGAGGTCTGACTTG,-0.94
6,TTGGTGACCTGTCTTAGCTGTT,-0.52
7,TTGAGGTCTGACTTGTTTCCCA,-0.117
8,TAGCCTCTTCCATACACTGTTT,-0.898

# Biological target: RNASE11
# Assay: as above
# Conditions: shRNA
row,Sequence,sensor-assay potency score (higher = more potent)
1,TGATGCTTCTGCAAGAACCAGG,-0.377
2,TTTAACTAACAGGATCGGGTTC,-0.116
3,TTTAGTAAGACCCTAGTCCTAA,-0.427
4,TATTGCATCTCTTCGTCTGTAA,0.018
5,TTCGTCTGTAAATTCTTCTTTA,-0.406
6,TAATGAGGTAACACTATGGTAT,-0.534
7,TTATCTTCATTGTGCTTTCTGA,-0.608
8,TTGTGCTTTCTGATGCTTCTGC,0.534
9,TTCTGTACAAACTTGCAGCTGG,0.788
10,TTCTCTAATGAGGTAACACTAT,-1.05
11,TCTTTAATTATCTTCATTGTGC,-0.382
12,TTGGATTTTTCACTCCTCCAGT,-0.449

# — the OligoGym collection
